The source of these data is PubChem BioAssay (NCI).

The structures appear in SMILES notation. About 83,000 compounds went through this panel and 20% of them were active in at least one assay; those are over-represented in the sample as a whole.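 The test compound was applied at a single concentration to cells in 96-well plates for 48 hours, and percent growth was recorded.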 The source made the active and inactive calls.

The assay has as its system OVCAR-3 ovarian. Nature of the assay: NCI-60 one-dose screen, 48 h (100 = growth as untreated, 0 = no growth, -100 = all killed). The settings on record: 10 µM unless noted. The procedure:
Growth inhibition of the OVCAR-3 human tumor cell line is measured as a screen for anti-cancer activity. Cells are grown in 96 well plates and exposed to the test compound for 48 hours. Compounds are tested at a single concentration, which is 10^-5 M for most compounds. The reported endpoint is percent growth (GI% or GIPRCNT), where numbers from 0 - 100% represent growth inhibition, and numbers from -100% - 0 represent cell death. For example, a value of 40 represents 60% growth inhibition. A value of 0 means no net growth occurred over the course of the experiment. A value of -40 indicates 40% of cells at the beginning of the experiment died by the end of the experiment. A value of -100 means all cells are dead at the end of the experiment.
NCI-60 Human Tumor Cell Lines Screen was performed using the standard one-dose NCI protocol, which is described in more detail at https://dtp.cancer.gov/discovery_development/nci-60/default.htm.
Compounds with GIPRCNT values below 10 were considered active. Activity score was based on GIPRCNT using the following formula: […]
Score is 0 for GIPRCNT values of 100 or above, 50 for GIPRCNT values of 0, and 100 for GIPRCNT values of -100.
For the compound `CC1(C)N=C(N)N=C(N)N1c1ccc(OCC(=O)Nc2ccccc2)c(Cl)c1`, the growth was 56.7% (inactive).

As for `CS(=O)(=O)Nc1cccc(-c2ccc3ncnc(Nc4ccc(F)c(Cl)c4)c3c2)c1`, the growth was 25.9% (inactive). On to `COc1ccc(Cl)cc1NC(=O)c1cc2c([nH]1)-c1nc(N)sc1CCC2`, for which the growth was 106% (inactive).

Regarding `CC(=O)N1N=C(CCC(=O)c2nc3ccc([N+](=O)[O-])cc3[nH]2)OC1c1ccc(O)cc1` (stereo not given), the growth is 103% (inactive).

`COC1OCC(OS(=O)(=O)c2ccc(C)cc2)C(OC(=O)c2ccccc2)C1OC(=O)c1ccccc1` (stereo not given): the growth is -12.4% (active). Under `CCCCN(CCCC)c1ccc(C(=N)c2ccc(N(C)C)cc2)cc1` stands -74.3% (active).

In the case of `Cn1cnc([N+](=O)[O-])c1N1c2ccncc2Sc2ccncc21`, the growth is 92.7% (inactive). For the compound `Cc1cc(-c2ccccc2)nc2ccccc12`, the growth was 105% (inactive). On to `O=C(NCCNc1nccc(-c2c(-c3cccc(O)c3)nc3sccn23)n1)c1cccc(C(F)(F)F)c1`, for which the growth was 89.8% (inactive). Under `Cc1c(NC(=O)c2sc3nc4c(cc3c2N)CN(Cc2ccccc2)CC4)cccc1C(F)(F)F` stands 6.31% (active); under `CC1=C[S+](c2ccccc2)c2cccc3cc4ccccc4c1c23` (stereo not given), -82.9% (active); under `CC1(C)N=C(N)N=C(N)N1c1ccc(F)c(C(F)(F)F)c1`, 53.9% (inactive). The value for `O=C(NOC1OC(CO)C(O)C(O)C1O)Nc1ccccc1` (stereo not given) was 105% (inactive). Under `O=C(CSc1nnc(-c2ccccc2)o1)Nc1ccc(C(=O)/C=C/c2ccccc2)cc1` stands 41.8% (inactive); under `C#CCn1c(-c2cc(OC)c(OC)cc2Br)nc(-c2ccccc2)c1-c1ccccc1`, 9.74% (active); under `COc1cc([C@@H]2c3cc4c(cc3C(OC3O[C@@H]5COC(C)O[C@H]5[C@H](O)[C@H]3O)C3COC(=O)[C@@H]32)OCO4)cc(OC)c1O` (stereo not given in full), 37.1% (inactive). For `CCCCNC(=O)Oc1ccc(/C(=C(/CC)Cc2ccccc2)c2ccc(OCCCN(C)C)cc2)cc1`, the growth was 85.2% (inactive). Under `CCCCCCCCN(CCCCCCCC)CC(O)c1cc(-c2ccccc2)nc2ccc(OC)cc12` (stereo not given) stands 66.6% (inactive); under `O=c1cc(Cl)[nH]c(=O)[nH]1`, 109% (inactive); under `CCCCC(=O)Nc1nc2ccc(SCCC)cc2s1`, 22.8% (inactive). Under `CC(NCCC(c1ccccc1)c1ccccc1)c1ccccc1` (stereo not given) stands 78.4% (inactive); under `CN1CCN(C(=O)/C=C/c2ccc([N+](=O)[O-])o2)CC1`, 92% (inactive); under `CC(C)CCC[C@@H](C)[C@H]1CC[C@H]2[C@@H]3CC=C4N(c5ccccc5)C(=O)CC[C@]4(C)[C@H]3CC[C@]12C`, 92.1% (inactive). The value for `Cn1c(I)c(C#C[Si](C)(C)C)c(=O)[nH]c1=O` was -54.1% (active); that for `Cc1cc(N2CCOCC2)nc(N(CCNc2ccnc3cc(Cl)ccc23)Cc2ccco2)n1` was -64.3% (active).

Regarding `NC(=S)NNC1CCCCC1`, the growth was 110% (inactive). Under `FC(F)(F)c1cccc([Si](F)(c2cccc(C(F)(F)F)c2)c2cccc(C(F)(F)F)c2)c1` stands 68% (inactive).

For `C=CCn1c(SCC(=O)Nc2ccc(/C(C)=N\O)cc2)nnc1-c1cc(-c2ccc(OC)cc2)nc2ccccc12`, the growth is 37% (inactive). On to `COc1cc(CN(c2ccc(Cl)cc2)C2OC(=O)c3ccccc32)cc(OC)c1OC` (stereo not given), for which the growth was 48.8% (inactive). The value for `CCCCOc1c(N)cc(Cl)cc1C(=O)OCCN(CC)CC` was 108% (inactive). The value for `Cc1cn(C2CC(F)C(CO)O2)c(=O)[nH]c1=O` (stereo not given) was 137% (inactive); that for `CSc1ccc(C(=O)C[n+]2cccc(C)c2)cc1` was 104% (inactive). Regarding `COc1ccccc1NC(=O)COc1ccc(/C=C2/Oc3cc4occc4c(OC)c3C2=O)cc1OC`, the growth is 105% (inactive). Under `Cc1ccc2oc(=O)cc(C3C(C#N)=C(N)Oc4c3ccc3ccccc43)c2c1` (stereo not given) stands 75.6% (inactive); under `COc1ccc(-c2nn(-c3ccc(NC(=O)Nc4ccc(Cl)c(C(F)(F)F)c4)cc3)cc2-c2ccncc2)cc1Cl`, -1.59% (active); under `CCN(CC)CC(=O)Nc1c(C)cccc1C`, 118% (inactive).

With `O=C(N/N=C/c1ccccc1O)c1ccccc1O`, the growth is 39.8% (inactive).

As for `O=C(Nc1ccc(Cl)c(Cl)c1)Nc1ccc(Cl)c([N+](=O)[O-])c1`, the growth is 6.38% (active).

`O=C(Nc1ccc(-n2cc(-c3ccncc3)c(-c3ccc(O)c(Cl)c3)n2)cc1)c1ccc(Cl)c(Cl)c1`: the growth was 25.7% (inactive). Under `COc1cc(C(=O)NNC(=O)c2ccccc2O)cc(OC)c1OC` stands 109% (inactive).
